This passage reports growth results from PubChem BioAssay (NCI).

The panel holds about 83,000 compounds, 20% with a hit somewhere; the sample as a whole holds those more often.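 The endpoint reported here, percent growth, reads 100 for growth as untreated, 0 for no net growth and -100 for all cells dead.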 A number with no mark means an inactive call. Active and inactive are the calls of the source. Rule for the calls: active = growth percent below 10; inactive = the rest.

Test systems include EKVX NSCLC; SN12C renal; UO-31 renal; TK-10 renal; ACHN renal; CAKI-1 renal; A498 renal; CCRF-CEM leukemia; MOLT-4 leukemia; SR leukemia; RPMI-8226 leukemia; OVCAR-8 ovarian; OVCAR-5 ovarian; SK-OV-3 ovarian; IGROV1 ovarian; OVCAR-3 ovarian; HS 578T breast; NCI/ADR-RES ovarian; T-47D breast; OVCAR-4 ovarian.
Common to all, as to assay: NCI-60 one-dose screen, 48 h (100 = growth as untreated, 0 = no growth, -100 = all killed)
What all share (settings): 10 µM unless noted

Regarding `CCOC(=O)c1csc(NC(=O)CSc2nc3sc4c(c3c(=O)n2-c2ccc(Cl)cc2)CCCC4)n1`, the growth is 90.6% in the test on EKVX NSCLC; 94.9% with SN12C renal; 77.2% with UO-31 renal; 125% in the test on TK-10 renal; 102% in the test with ACHN renal; 92% with CAKI-1 renal. In addition, the growth is 88.1% in the test on A498 renal; 100% in the test with CCRF-CEM leukemia; 81.1% with MOLT-4 leukemia; 95.9% in the test on SR leukemia; 92.5% with RPMI-8226 leukemia; 97.6% in the test with OVCAR-8 ovarian. In addition, the growth in the test with OVCAR-5 ovarian was 97.9%; with SK-OV-3 ovarian, 135%; with IGROV1 ovarian it was 89.6%; with OVCAR-3 ovarian it was 138%; with HS 578T breast, 97.3%; in the test with NCI/ADR-RES ovarian, 107%. Further, the growth with T-47D breast is 87%.
With `COc1ccc(/C=C/C(=O)c2ccc(NC(=O)CSc3nnc(-c4ccc5nc(-c6ccc(Cl)cc6)[nH]c5c4)o3)cc2)cc1`, the growth in the test with EKVX NSCLC was 103%; in the test with SN12C renal, 93.4%; in the test on UO-31 renal, 87.5%; in the test with TK-10 renal, 136%; in the test with ACHN renal, 102%; in the test with CAKI-1 renal, 97.4%. Also, the growth was 111% in the test with A498 renal; 59.9% in the test with CCRF-CEM leukemia; 80.5% in the test with SR leukemia; 64.4% in the test with RPMI-8226 leukemia; 79.5% in the test with OVCAR-8 ovarian; 107% in the test with OVCAR-5 ovarian. In addition, the growth in the test on OVCAR-4 ovarian is 103%; with SK-OV-3 ovarian it was 106%; in the test with IGROV1 ovarian, 95.3%; in the test with OVCAR-3 ovarian it was 111%; in the test on HS 578T breast, 94.7%; in the test with NCI/ADR-RES ovarian it was 107%. The growth in the test with T-47D breast was 78%.
Regarding `COc1cc(-c2nc3ccc(-c4nnc(SCC(=O)Nc5ccc(C(=O)/C=C/c6ccc(Cl)cc6)cc5)o4)cc3[nH]2)cc(OC)c1OC`, the growth in the test with EKVX NSCLC is 99.5%; in the test with SN12C renal, 90.4%; in the test with UO-31 renal, 84%; with TK-10 renal, 120%; in the test on ACHN renal, 96.8%; in the test with CAKI-1 renal, 97.2%. Moreover, the growth was 83.2% with A498 renal; 81.6% with CCRF-CEM leukemia; 60.4% with SR leukemia; 57.2% with RPMI-8226 leukemia; 92.5% in the test with OVCAR-8 ovarian; 99.2% in the test on OVCAR-5 ovarian. Also, the growth in the test with OVCAR-4 ovarian was 100%; with SK-OV-3 ovarian, 121%; with IGROV1 ovarian, 81.6%; in the test with OVCAR-3 ovarian, 97.9%; in the test with HS 578T breast, 87.9%; in the test on NCI/ADR-RES ovarian, 106%. Besides, the growth in the test with T-47D breast is 80.4%.
`O=C(N/N=C/c1ccc(Cl)s1)c1[nH]c2ccc(Br)cc2c1-c1ccccc1`: the growth in the test with EKVX NSCLC was 41.7%; in the test on SN12C renal, 50.4%; in the test with UO-31 renal, 46.2%; with TK-10 renal, 111%; in the test on ACHN renal, 25.3%; with CAKI-1 renal, 23.8%. Besides, the growth is 10.9% with CCRF-CEM leukemia; 14.1% in the test on MOLT-4 leukemia; 9.05% (active) in the test with SR leukemia; 5.6% (active) with RPMI-8226 leukemia; 2.09% (active) in the test with OVCAR-8 ovarian; 52.9% with OVCAR-5 ovarian. Further, the growth in the test with OVCAR-4 ovarian is 69.5%; with SK-OV-3 ovarian, 29.6%; with IGROV1 ovarian, 19.5%; with OVCAR-3 ovarian, 20.8%; in the test with NCI/ADR-RES ovarian, 17.2%; in the test with T-47D breast it was 64.7%.
For `C#Cc1nc(C2=C(C)C(OC(C)=O)/C(=N/OC(C)=O)C2)cs1` (stereo unspecified), the growth in the test on EKVX NSCLC was 9.96% (active); in the test on SN12C renal it was 86.6%; with UO-31 renal, -88.9% (active); in the test on TK-10 renal it was 203%; in the test on ACHN renal, -66% (active); in the test on CAKI-1 renal, -50.2% (active). Further, the growth in the test on CCRF-CEM leukemia was -39% (active); with MOLT-4 leukemia, -35.2% (active); with SR leukemia, -25.6% (active); with RPMI-8226 leukemia, -45.1% (active); in the test with OVCAR-8 ovarian it was 0.146% (active); with OVCAR-5 ovarian, 30.1%. The growth in the test with OVCAR-4 ovarian was -46% (active); in the test on SK-OV-3 ovarian it was -78.4% (active); in the test with IGROV1 ovarian, -59% (active); in the test on OVCAR-3 ovarian it was -15.8% (active); with HS 578T breast it was 4.76% (active); with NCI/ADR-RES ovarian, -5.63% (active). In addition, in the test with T-47D breast, the growth is 67%.
With `COc1ccc(/C=N/NC(=O)c2[nH]c3ccc(Br)cc3c2-c2ccccc2)o1`, the growth is 37.8% in the test with EKVX NSCLC; 43.3% with SN12C renal; 46.1% in the test on UO-31 renal; 94.5% in the test on TK-10 renal; 28.1% in the test with ACHN renal; 26.3% in the test with CAKI-1 renal. For the same compound, the growth in the test on CCRF-CEM leukemia is 15.4%; with MOLT-4 leukemia, 17%; with SR leukemia, 17.7%; in the test with RPMI-8226 leukemia, 12.5%; in the test on OVCAR-8 ovarian, -12.2% (active); in the test on OVCAR-5 ovarian, 39.9%. Also, the growth was 68% in the test with OVCAR-4 ovarian; 38.1% in the test on SK-OV-3 ovarian; 19.7% with IGROV1 ovarian; 16.6% in the test with OVCAR-3 ovarian; 19.9% in the test on NCI/ADR-RES ovarian; 78.4% in the test with T-47D breast.
`CN(C)c1ccc(/C=C2\Cc3c(F)ccc(Br)c3C2=O)cc1`: the growth was 80.5% with EKVX NSCLC; 98.2% in the test on SN12C renal; 77% in the test with UO-31 renal; 140% in the test with TK-10 renal; 84.8% in the test with ACHN renal; 82% in the test with CAKI-1 renal. In addition, the growth with CCRF-CEM leukemia is 94.2%; in the test with MOLT-4 leukemia it was 97.7%; with SR leukemia, 76%; with RPMI-8226 leukemia it was 93.1%; in the test on OVCAR-8 ovarian, 96.5%; in the test with OVCAR-5 ovarian, 107%. For the same compound, the growth is 35.9% with OVCAR-4 ovarian; 97.7% with SK-OV-3 ovarian; 56.5% in the test with IGROV1 ovarian; 101% in the test with OVCAR-3 ovarian; 92.2% with HS 578T breast; 91% with NCI/ADR-RES ovarian. In addition, in the test with T-47D breast, the growth is 54.2%.
